Test results from PubChem BioAssay (Tox21).
Records with an inconclusive call do not appear. Active and inactive are the calls of the source. Unless noted, the call rests on the fitted dose curve; in most records, active means well fitted curve in the direction sought with a large enough effect in the repeat runs; inconclusive means weak or mixed curves; inactive means no such curve, though single readings can be large; an effect the other way counts as inactive or inconclusive.

Key:
[1] = qHTS assay to identify small molecule agonists of the hypoxia (HIF-1) signaling pathway (AID 1224846; active means well fitted activation curve with a large enough effect in the signal ratio in the repeat runs, not every such curve was filed as active; the % refers to the signal ratio)
How it was run: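 Measured by blue/green FRET after loading CCF4-AM: beta-lactamase expressed from a hypoxia response element in ME-180 cells. Test agents were delivered in DMSO and left 17 hrs; cells had been plated 5 hrs earlier in low-serum (0.5% dialyzed FBS) medium.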

[2] = qHTS assay to identify small molecule agonists of H2AX - cell viability counter screen (AID 1224847; calls by dose curve; further: nearly all actives have a fitted effect of over 30% in size; further: potency means the concentration at half of the fitted maximal effect)
How it was run: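 After overnight plating of 1000 CHO-K1 cells per well, a 15-concentration compound series was applied for 3 hr at 37C. Luminescence from CellTiter-Glo, read following 30 min at room temperature, reflected cell viability.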

[3] = A CellTox Green Cytotoxicity Assay to monitor cytotoxicity in HEK293 cells - 0 hour (AID 1224869); further: nearly all actives have a fitted effect of over 50% in size; further: potency means the concentration at half of the fitted maximal effect
How it was run: (§1)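 Each value comes from one timepoint of a single continuous run in which HEK293 cells with CellTox Green were exposed to compound for up to 40 h at 37 C, dye fluorescence rising with cell death.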

[4] = qHTS RealTime-Glo MT Cell Viability Assay in HepG2 cells - 40 hour (AID 1224870); further: nearly all actives have a fitted effect of over 50% in size
How it was run: (§2)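 HepG2 cells (600/well) mixed with RealTime-Glo MT reagent, settled 5 h at 37 C/5% CO2 before compound addition. Nonlytic NanoLuc luminescence from viable-cell prosubstrate reduction read repeatedly during 40 h treatment at 37 C.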

[5] = A CellTox Green Cytotoxicity Assay to monitor cytotoxicity in HEK293 cells - 40 hour (AID 1224871); further: nearly all actives have a fitted effect of over 45% in size; further: potency means the concentration at half of the fitted maximal effect
How it was run: as §1

[6] = qHTS RealTime-Glo MT Cell Viability Assay in HepG2 cells - 8 hour (AID 1224873); further: nearly all actives have a fitted effect of over 55% in size
How it was run: as §2

[7] = A CellTox Green Cytotoxicity Assay to monitor cytotoxicity in HEK293 cells - 24 hour (AID 1224875); further: nearly all actives have a fitted effect of over 45% in size; further: potency means the concentration at half of the fitted maximal effect
How it was run: as §1

[8] = A CellTox Green Cytotoxicity Assay to monitor cytotoxicity in HepG2 cells - 16 hour (AID 1224876); further: nearly all actives have a fitted effect of over 45% in size; further: potency means the concentration at half of the fitted maximal effect
How it was run: (§3)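 Continuous culture of HepG2 cells with a membrane-impermeant DNA dye; rising fluorescence marks dead cells. Compound exposure lasted up to 40 h at 37 C, with reads every 8 h from 0 h.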

[9] = A CellTox Green Cytotoxicity Assay to monitor cytotoxicity in HepG2 cells - 24 hour (AID 1224878); further: nearly all actives have a fitted effect of over 45% in size; further: potency means the concentration at half of the fitted maximal effect
How it was run: as §3

[10] = A CellTox Green Cytotoxicity Assay to monitor cytotoxicity in HepG2 cells - 40 hour (AID 1224879); further: nearly all actives have a fitted effect of over 40% in size; further: potency means the concentration at half of the fitted maximal effect
How it was run: as §3

[11] = qHTS RealTime-Glo MT Cell Viability Assay in HEK293 cells - 0 hour (AID 1224880)
How it was run: (§4)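 qHTS format; HEK293 cells with NanoLuc/prosubstrate reagent, 37 C/5% CO2 for 5 h pre-dosing; compounds 23 nL in DMSO; luminescence at each time point reflects viable cells.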

[12] = qHTS assay to identify small molecule antagonists of the estrogen related receptor (ERR) signaling pathway from Tox21 library (AID 1224848); further: nearly all actives have a fitted effect of over 50% in size; further: potency means the concentration at half of the fitted maximal effect
How it was run: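 Luminescent reporter read-out (ONE-Glo) from NTP's ERR cell line after 18 h treatment at 37 C with DMSO-dissolved Tox21 compounds; cells pre-plated 6 h beforehand at 2,000 per well.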

[13] = qHTS RealTime-Glo MT Cell Viability Assay in HepG2 cells - 24 hour (AID 1224867); further: nearly all actives have a fitted effect of over 50% in size
How it was run: (§5)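 HepG2 cells (600/well) were dispensed with RealTime-Glo reagents, incubated 5 h at 37 °C, then treated with compounds in DMSO for up to 40 h. Nonlytic NanoLuc luminescence reflecting viable cells was read at each stated time point.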

[14] = qHTS RealTime-Glo MT Cell Viability Assay in HEK293 cells - 32 hour (AID 1224868); further: nearly all actives have a fitted effect of over 50% in size; further: potency means the concentration at half of the fitted maximal effect
How it was run: (§6)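 HEK293 cells seeded with NanoLuc/prosubstrate reagent, rested 5 h at 37 C, then dosed and kept at 37 C up to 40 h. Nonlytic real-time luminescence from viable cells read at 0, 8, 16, 24, 32 and 40 h.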

[15] = qHTS RealTime-Glo MT Cell Viability Assay in HEK293 cells - 16 hour (AID 1224872); further: nearly all actives have a fitted effect of over 50% in size; further: potency means the concentration at half of the fitted maximal effect
How it was run: as §6

[16] = qHTS RealTime-Glo MT Cell Viability Assay in HEK293 cells - 40 hour (AID 1224874); conditions: RealTime-Glo luminescence; max response: stronger effect = lower value; further: nearly all actives have a fitted effect of over 50% in size; further: potency means the concentration at half of the fitted maximal effect
How it was run: as §4

[17] = qHTS RealTime-Glo MT Cell Viability Assay in HepG2 cells - 32 hour (AID 1224877); further: nearly all actives have a fitted effect of over 55% in size
How it was run: as §5

[18] = qHTS assay to identify small molecule agonists of the estrogen related receptor (ERR) signaling pathway from Tox21 library (AID 1224849; calls by dose curve; further: nearly all actives have a fitted effect of over 15% in size); conditions: ERR reporter cell line, ONE-Glo luciferase, 18 h; at 92.4 µM (top of the series) unless noted
How it was run: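 We plated ERR reporter cells, waited 6 h, added compounds in DMSO by pin tool and incubated them 18 h at 37 C. ONE-Glo was then added and luminescence read after 30 min.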

[19] = qHTS assay to identify small molecule agonists of H2AX (AID 1224845; active means well fitted activation curve with a large enough effect in the signal ratio in the repeat runs, not every such curve was filed as active; the % refers to the signal ratio)
How it was run: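 Wild-type CHO-K1 cells, plated overnight, exposed 3hr at 37C to 15 concentrations (0.76% DMSO final). Lysed, then HTRF anti-pH2AX (S139) cryptate and anti-H2AX-d2 antibodies, 24 hr room temperature; 665/620 nm emission read.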
On the % scale 0 is the no-effect control and ±100 the full control effect.

CCC(=O)O[C@]1(C(=O)CCl)[C@@H](C)C[C@H]2[C@@H]3CCC4=CC(=O)C=C[C@]4(C)[C@@]3(F)[C@@H](O)C[C@@]21C
inactive: Potency [1] | Potency [2] | Potency [3] | Potency [4] | Potency [5] | Potency [6] | Potency [7] | Potency [8] | Potency [9] | Potency [10] | Potency [11]

CN(C)CCCN1c2ccccc2Sc2ccccc21
inactive: Potency [2] | Potency [12] | Potency [13] | Potency [14] | Potency [3] | Potency [4] | Potency [5] | Potency [15] | Potency [6] | max response [16] -25.3% | Potency [7] | Potency [17]
active: Potency [9] 26.8 µM

Cc1cccc(C)c1OCC(=O)N[C@@H](Cc1ccccc1)[C@@H](O)C[C@H](Cc1ccccc1)NC(=O)[C@H](C(C)C)N1CCCNC1=O
inactive: Potency [1] | activity change, positive = activation [18] -59.8% [at 42.5 µM] | Potency [13] | Potency [3] | Potency [4] | Potency [6] | Potency [17] | Potency [9] | Potency [10] | Potency [11]
active: Potency [12] 23.7 µM | Potency [14] 23.9 µM | Potency [15] 23.9 µM | Potency [16] 23.9 µM

Cc1oc(-c2ccccc2)nc1CCOc1cccc2c1ccn2CCC(=O)O
inactive: Potency [1] | Potency [2] | Potency [13] | Potency [14] | Potency [3] | Potency [4] | Potency [5] | Potency [15] | Potency [6] | max response [16] -19% | Potency [7] | Potency [17] | Potency [9] | Potency [10] | Potency [11]

CCC(C)c1cc(C(C)(C)C)c(O)c(C(C)(C)C)c1 (stereo unspecified)
inactive: Potency [1] | Potency [2] | Potency [14] | Potency [3] | Potency [4] | Potency [15] | max response [16] 0.103% | Potency [8] | Potency [17] | Potency [9] | Potency [10] | Potency [11]

O=C(OCCc1ccccc1)c1ccccc1
inactive: Potency [1] | Potency [13] | Potency [14] | Potency [4] | Potency [5] | Potency [15] | Potency [6] | max response [16] -19.4% | Potency [7] | Potency [8] | Potency [17] | Potency [9] | Potency [10] | Potency [11]

CCOC(=O)C1=C[C@]2(CC)CCCN3CCc4c(n1c1ccccc41)[C@@H]32
inactive: Potency [1] | Potency [2] | Potency [13] | Potency [3] | Potency [4] | Potency [5] | Potency [15] | Potency [6] | max response [16] -21.2% | Potency [7] | Potency [17] | Potency [11]

C=CC(=O)OCCOCCOC(=O)C=C
active: Potency [14] 34.8 µM | Potency [16] 31 µM | Potency [10] 49.2 µM
inactive: Potency [12] | Potency [3] | Potency [8] | Potency [11]

CCCCCCCCCCCCN1CCCCCC1=O
inactive: Potency [19] | Potency [4] | Potency [5] | Potency [6] | Potency [7] | Potency [17] | Potency [11]

C[C@H](CCC(=O)O)[C@H]1CC[C@H]2[C@@H]3CC[C@@H]4C[C@H](O)CC[C@]4(C)[C@H]3C[C@H](O)[C@]12C
inactive: Potency [19] | Potency [13] | Potency [3] | Potency [4] | Potency [15] | Potency [6] | max response [16] -23.1% | Potency [17] | Potency [9] | Potency [11]

COC(C)OC
inactive: Potency [1] | Potency [2] | Potency [12] | activity change, positive = activation [18] -2.66% | Potency [14] | Potency [3] | Potency [4] | Potency [5] | Potency [15] | Potency [6] | max response [16] 5.31% | Potency [7] | Potency [8] | Potency [17] | Potency [9] | Potency [10] | Potency [11]

Cc1cc(N)c2cc(NC(=O)Nc3ccc4nc(C)cc(N)c4c3)ccc2n1
inactive: Potency [13] | Potency [14] | Potency [3] | Potency [4] | Potency [5] | Potency [15] | Potency [6] | max response [16] -16.5% | Potency [7] | Potency [8] | Potency [9] | Potency [10] | Potency [11]

CCN(CC)c1ccc2c(-c3ccccc3C(=O)O)c3ccc(=[N+](CC)CC)cc-3oc2c1
inactive: Potency [1] | activity change, positive = activation [18] -49.3% | Potency [11]
active: Potency [2] 40.1 µM | Potency [12] 27.3 µM | Potency [14] 21.9 µM | Potency [3] 21.9 µM | Potency [5] 24.5 µM | Potency [15] 34.7 µM | Potency [16] 24.5 µM | Potency [7] 24.5 µM | Potency [8] 24.5 µM | Potency [9] 21.9 µM | Potency [10] 24.5 µM

COc1cc(C(=O)OCCCN2CCCN(CCCOC(=O)c3cc(OC)c(OC)c(OC)c3)CC2)cc(OC)c1OC
inactive: Potency [1] | Potency [2] | Potency [12] | activity change, positive = activation [18] -15% [at 42.5 µM] | Potency [13] | Potency [4] | Potency [8] | Potency [11]
active: Potency [14] 9.52 µM | Potency [15] 5.35 µM | Potency [16] 9.52 µM | Potency [10] 23.9 µM

C=CC(=O)OCCOc1ccccc1
inactive: Potency [2] | Potency [12] | Potency [13] | Potency [14] | Potency [3] | Potency [4] | Potency [5] | Potency [15] | max response [16] 2.45% | Potency [7] | Potency [8] | Potency [17] | Potency [9] | Potency [10] | Potency [11]
